Publication PMC4336329 (PLoS ONE, 2015)
Screen size: about 310,000 compounds; about 2,200 (0.71%) showed an effect of 50% or more. The effect is printed as a negative number. The list comes from a sample in which strong results are over-represented; it also holds similar structures and randomly drawn compounds.

biological target: human ether-à-go-go-related gene (hERG) potassium channel (human, UniProt Q12809); assay: primary screen, population patch clamp on CHO cells stably expressing hERG; higher = less effect of the substance
Sequence (Q12809 whole entry, looked up): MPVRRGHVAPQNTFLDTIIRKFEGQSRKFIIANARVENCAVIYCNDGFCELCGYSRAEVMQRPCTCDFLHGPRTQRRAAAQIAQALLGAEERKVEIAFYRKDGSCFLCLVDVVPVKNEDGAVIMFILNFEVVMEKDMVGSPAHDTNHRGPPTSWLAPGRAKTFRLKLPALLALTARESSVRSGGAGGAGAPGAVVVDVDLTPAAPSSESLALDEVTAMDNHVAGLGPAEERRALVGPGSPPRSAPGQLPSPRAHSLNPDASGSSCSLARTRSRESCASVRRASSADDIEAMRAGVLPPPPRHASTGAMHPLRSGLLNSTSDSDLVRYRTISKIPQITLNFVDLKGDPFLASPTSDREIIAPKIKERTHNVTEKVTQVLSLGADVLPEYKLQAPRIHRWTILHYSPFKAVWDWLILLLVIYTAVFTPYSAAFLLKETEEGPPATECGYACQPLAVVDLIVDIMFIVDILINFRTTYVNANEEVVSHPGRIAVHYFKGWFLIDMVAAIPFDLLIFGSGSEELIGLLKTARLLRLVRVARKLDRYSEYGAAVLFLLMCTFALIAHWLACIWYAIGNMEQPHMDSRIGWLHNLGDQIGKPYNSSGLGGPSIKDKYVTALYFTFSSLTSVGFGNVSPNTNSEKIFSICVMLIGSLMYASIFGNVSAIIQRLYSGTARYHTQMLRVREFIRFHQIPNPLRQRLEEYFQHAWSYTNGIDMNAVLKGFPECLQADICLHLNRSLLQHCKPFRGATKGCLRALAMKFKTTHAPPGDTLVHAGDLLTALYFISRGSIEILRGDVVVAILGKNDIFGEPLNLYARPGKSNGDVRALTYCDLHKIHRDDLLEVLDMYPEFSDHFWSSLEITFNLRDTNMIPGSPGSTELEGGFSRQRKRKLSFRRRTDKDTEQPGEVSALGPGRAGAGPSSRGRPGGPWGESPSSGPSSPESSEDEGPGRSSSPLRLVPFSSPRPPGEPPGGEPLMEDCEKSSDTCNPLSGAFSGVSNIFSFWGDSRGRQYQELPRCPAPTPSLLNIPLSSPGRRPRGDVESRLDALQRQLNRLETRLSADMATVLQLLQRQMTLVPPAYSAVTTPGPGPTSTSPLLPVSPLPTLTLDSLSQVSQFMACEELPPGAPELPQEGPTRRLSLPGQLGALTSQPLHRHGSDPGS

Row | SMILES | hERG current change (%, negative = inhibition) at 1uM [%]
1 | COc1ccc(C(=O)N2CCN(c3cccc(Cl)c3)CC2)cc1S(=O)(=O)NC1CC1 | -79.6
2 | Cc1ccc(C(=O)c2coc3cc([N+](=O)[O-])c(O)c([N+](=O)[O-])c23)cc1 | 7.26
3 | COc1ccc(-c2noc3c2-c2nc(-c4ccccc4C)sc2CC3)cc1 | 15.4
4 | CCCN(CCC)S(=O)(=O)c1ccc(NC(=O)c2cc(C(=O)OC)cc([N+](=O)[O-])c2)cc1 | 16.7
5 | CCCNC(=O)c1cc(S(=O)(=O)N2CCCCC2)ccc1N1CCOCC1 | -9.91
6 | CC(CNC(=O)c1ccc(C#N)cc1)NC(=O)c1ccc(C#N)cc1 (centres unmarked) | -81.9
7 | Cc1cccc2cc(C#N)c(NCCNC(=S)NCCCN3CCOCC3)nc12 | 4.84
8 | CN(C)c1ccc(NS(=O)(=O)c2ccc(Cl)cc2)cc1 | 6.28
9 | Cl.OC(COC(c1ccc(Cl)cc1)c1ccc(Cl)cc1)CN1CCc2ccccc2C1 (centres unmarked) | -6.99
10 | Clc1cccc(OCc2nnc(-c3ccccc3Br)o2)c1 | 9.74
11 | Cc1cccc2cc(CN(Cc3cccs3)Cc3nnnn3Cc3ccccc3)c(=O)[nH]c12 | -3.15
12 | O=C(COC(=O)Cc1ccc(Br)cc1)NC1CCCCCC1 | 11.4
13 | Cn1c(CN2CCCCC2)nc2cc(NS(=O)(=O)c3ccc(F)cc3)ccc21 | -21.8
14 | Cc1cc(C)cc(-n2ncc3c2CCCC3NC(=O)c2csnn2)c1 (centres unmarked) | -84
15 | CN(Cc1ccccn1)C(=O)C1CCC(=O)N(Cc2cccc(F)c2)C1 (centres unmarked) | 8.55
16 | O=C(N/N=C(/c1ccccc1)c1ccncc1)c1ccc2c(c1)OCO2 | 2.11
17 | COC(=O)C1=C(C)Nc2nc3ccccc3n2C1c1ccccc1F (centres unmarked) | 8.31
18 | O=C(NCc1ccco1)C1CCN(S(=O)(=O)c2ccccc2C(F)(F)F)CC1 | 12.6
19 | O=C(NC12CC3CC(CC(C3)C1)C2)c1ccc(-c2cccc(Cl)c2)o1 | 21.9
20 | COc1ccc(CN2CCCC(C(=O)c3ccc(Cl)cc3)C2)c(O)c1 (centres unmarked) | -21.3

Row | SMILES | hERG current change (%, negative = inhibition) at 1uM [%]
21 | CCN(CC)CCCNC(=O)C1CCC(CNS(=O)(=O)c2c(C)cc(C)cc2C)CC1 (centres unmarked) | 12.6
22 | O=C(CNc1ccc(F)cc1)N/N=C/c1c(O)ccc2ccccc12 | 6.94
23 | O=C(N/C(=C/c1cccs1)C(=O)N1CCCC1)c1ccccc1 | 14.4
24 | O=C(CNCCCO)Nc1cc(C(F)(F)F)cc(NC(=O)CNCCCO)c1Cl | 9.02
25 | CCN(CC)CCCNC(=O)COc1ccc2oc3c(c2c1)CCCC3.Cl | 6.07
26 | Cc1ccc(NC(=O)CCn2c(=S)oc3ccccc32)cc1 | 11
27 | O=C(CN(C1CCCCC1)S(=O)(=O)c1ccc(Cl)cc1)NCc1cccnc1 | -60.6
28 | O=C1CC2(CCN(C(=O)c3ccc(Cl)cc3)CC2)Oc2ccccc21 | -63.7
29 | O=C(c1ccco1)N1CCN(c2cccc(Cl)c2)CC1 | 9.98
30 | CN(C)CCCNc1ncc(C(F)(F)F)cc1Cl | 10.3
31 | C[N+]1=C(/C=C/Nc2ccccc2)C(C)(C)c2ccccc21.[O-][Cl+3]([O-])([O-])[O-] | -62.8
32 | O=C(N/C(=C\c1ccc([N+](=O)[O-])cc1)C(=O)N1CCCCC1)c1ccccc1 | -73.2
33 | CCCCCCCN1C(N(C)C)=NC[C@@H]1Cc1ccccc1 | -69
34 | O=C(c1ccc(-c2ccccc2)c(F)c1)C1CCCN(CCCn2cccn2)C1 (centres unmarked) | -38.6
35 | O=C(c1ccc(F)cc1)C1CCN(Cc2cn[nH]c2-c2ccccc2)CC1 | -84.2
36 | CCOC(=O)C1CCN(C(C)C(=O)c2c(C)[nH]c3cc(C)ccc23)CC1 (centres unmarked) | -66.9
37 | CCN(CC(=O)N1CCOCC1)S(=O)(=O)c1ccccc1 | 12.4
38 | COc1ccc(OCCN2CCN(C(=O)c3ccc(OC)cc3)CC2)cc1 | -90.6
39 | COCCNC(=O)c1ccccc1NC(=O)c1ccc(OC)c(OC)c1 | 4.05
40 | Cc1ccccc1N1CCN(C2CCCN(C(=O)c3cc(CC(C)C)nn3C)C2)CC1 (centres unmarked) | 5.95

Row | SMILES | hERG current change (%, negative = inhibition) at 1uM [%]
41 | COc1ccc(CCNC(=O)c2ccc3c(c2)OCO3)cc1 | 11.4
42 | O=C(CSc1nnc(NC(=O)c2ccc(F)cc2F)s1)NC1CC1 | 14.9
43 | COc1ccc(CNC(=O)C2(CC3CC(c4ccccc4)=NO3)CCN(C(=O)C3CCCC3)CC2)cc1 (centres unmarked) | -67.1
44 | CC1CN(CC(=O)Nc2ccc([N+](=O)[O-])cc2Br)CC(C)O1 (centres unmarked) | 4.18
45 | COc1ccc(CCNC(=O)Cn2c([N+](=O)[O-])cnc2C)cc1OC | 8.24
46 | S=C(N/N=C/c1cccc2ccccc12)Nc1cccc(Cl)c1 | 11.3
47 | C=CCOc1ccccc1CNCCc1ccc(S(N)(=O)=O)cc1.Cl | -6.97
48 | COCCCn1c(SCC(=O)NCc2ccccc2)nc2ccccc2c1=O | -8.03
49 | O=C(NCCNC(=O)c1cc(OCC(F)(F)F)ccc1OCC(F)(F)F)Nc1ccccc1 | -15
50 | Cc1cc(C)c(NC(=O)CCCSc2nnc(N)s2)c(C)c1 | -4.26
51 | O=C(Nc1nc(-c2ccccc2)cs1)c1ccc(N2CCOCC2)c([N+](=O)[O-])c1 | 31.6
52 | COc1ccc(C(=O)N2CCC(C(=O)Nc3ccc4c(c3)OCCO4)CC2)cc1 | -13.1
53 | CCOC(=O)C1(CCOc2ccccc2)CCN(Cc2ccc(OC)c(O)c2)CC1 | -88.3
54 | CCN1/C(=C/C=C/C=C/c2sc3ccccc3[n+]2CC)Sc2ccccc21.[I-] | -37.5
55 | O=C(Cc1coc2cc3c(cc12)CCC3)NCC1(N2CCCCC2)CCCCC1 | -59.2
56 | COc1ccc(NC(=O)N2CCC(Cc3ccccc3)CC2)cc1 | 6.74
57 | O=C(CCC(F)(F)F)N1CCCC(CO)(CCc2ccccc2)C1 (centres unmarked) | -3.42
58 | CC(C)c1ccc(/C=C(\NC(=O)c2ccccc2)C(=O)NCCN2CCOCC2)cc1 | -21.9
59 | CN1CCN(C(=O)c2cc3ccccc3oc2=O)CC1 | 8.34
